# Calls of active or inactive are those of the source. How the calls were made is not given here.
# Experiment: inhibition of Brca1/Bard1 split-luciferase complementation, confirmation, counter-screen for Mdm2/MdmX interaction inhibitor project, luminescence, single concentration (AID 504668)
# Conditions: Brca1/Bard1 bimolecular luciferase complementation counterscreen, at 8 µM, hits give high values
row,SMILES,inhibition
1,O=C(N/N=C/c1cc(Br)ccc1O)c1cccc(N2CCCC2=O)c1,31.4% (active)
2,CCOc1cc(NC(=O)c2ccco2)c(OCC)cc1NC(=O)COc1ccccc1C,33.4% (active)
3,Cc1ccc(/C=C/C(O)=C2/C(=O)N(C)C3(C)CC2c2ccccc2O3)cc1 (centres undefined),30.1% (active)
4,O=C(N/N=C/c1c(O)ccc2ccccc12)c1cccnc1,29.9% (active)
5,Oc1ccccc1CNc1ccc(Br)cn1,28.8% (active)
6,O=C(C#Cc1ccccc1)Nc1cccc(F)c1,30.5% (active)
7,COC(=O)c1ccc2nc(NC(=O)CCS(=O)(=O)c3ccccc3)sc2c1,27.4% (active)
8,O=C(COc1ccc([N+](=O)[O-])cc1)Nc1nc(-c2ccccn2)cs1,35.6% (active)
9,CC1=Nc2cc(C(=O)N3CCCC3)ccc2Sc2c(C)ccc(C)c21,23.1% (active)
10,O=C(CCl)Nc1cn(-c2ccccc2)nc1-c1ccccc1,33.7% (active)
11,O=C(Nc1nc(-c2ccccn2)cs1)c1ccc(F)c(S(=O)(=O)N2CCOCC2)c1,25.6% (active)
12,COc1cc(OC)c2cc(C(=O)N/N=C/c3cccc(OC)c3O)[nH]c2c1,33.8% (active)
13,CCN1CCN(CCNC(=O)c2ccc(/C=C3/Sc4ccccc4N(Cc4cccc(C)c4)C3=O)cc2)CC1,27.6% (active)
14,CCOC(=O)/C(=C\c1cccc(O)c1)c1nc2sc(C)c(C)c2c(=O)[nH]1,27% (active)
15,O=C(NCCCO)c1c(O)c2cccc3c2n(c1=O)CCC3,24.6% (active)
16,Cc1cccc(/C=N/NC(=O)c2c(-c3ccccc3)noc2C)c1O,35.6% (active)
17,CCc1ccc(C(O)(CC(C)C)C(CN2CCOCC2)c2ccccc2)cc1 (centres undefined),27.2% (active)
18,Cc1cc(C)nc(N/N=C/c2cc(Br)ccc2O)n1,26.2% (active)
19,Cc1ccc(-n2ncc3c(SCc4ccccn4)ncnc32)c(C)c1,27.6% (active)
20,Cc1cc([N+](=O)[O-])cc(/C=N\NC(=O)C2COc3ccccc3O2)c1O (centres undefined),27.6% (active)

row,SMILES,inhibition
1,Cc1conc1NC(c1cccs1)c1ccc2cccnc2c1O (centres undefined),31.8% (active)
2,CN1CCN(C(c2ccc(C(F)(F)F)cc2)c2ccc3cccnc3c2O)CC1 (centres undefined),27.9% (active)
3,O=C(Nc1ccccc1)C1=C[C@@H](C2CCCCC2)C[C@@H](OCc2ccc(CO)cc2)O1,24.1% (active)
4,CCCc1c(NC(=O)Nc2ccc(F)cc2)cnn1-c1ccccc1,29.3% (active)
5,COc1cc(/C=C/c2ccc3cccc(O)c3n2)cc(OC)c1OC,27.2% (active)
6,CCCCCCCCCn1ccc(=N)cc1,23.6% (active)
7,COc1ccc2nc(N=Nc3ccc(O)c4ccccc34)sc2c1,35.3% (active)
8,C/C(=N/NC(=O)CN(c1ccccc1)S(=O)(=O)c1ccccc1)c1ccccc1O,26.8% (active)
9,CC(C)[C@@H]1CC[C@@H](C)C[C@H]1OC(=O)C[n+]1cc(-c2ccc(Cl)cc2)n2c1CCCCC2,28.7% (active)
10,CCS(=O)(=O)c1nnnn1-c1ccccc1S(C)(=O)=O,34.3% (active)
11,Cc1ccccc1-c1cc(C(=O)Nc2nc3c(s2)CCCC3)c2ccccc2n1,34.9% (active)
12,CCN1C(=O)C2(Nc3ccccc3-c3nc4ccccc4n32)c2cc(OC)ccc21 (centres undefined),23.7% (active)
13,COc1ccc(C)cc1NC(=O)c1ccccc1NS(=O)(=O)c1ccc(Cl)s1,32.4% (active)
14,COc1ccc(/C=C2/SC(=S)N(CCCC(=O)N3CCN(C)CC3)C2=O)cc1,31.7% (active)
15,O=C(N/N=C/c1ccc(O)c2ncccc12)c1cccc(Br)c1,32.5% (active)
16,COC1(OC)C(/C=C/c2ccc(C)cc2)C(C#N)(C#N)C1(OC)OC (centres undefined),35.3% (active)
17,C=C(C(=O)c1ccccc1)C(C)CC(=O)c1ccccc1 (centres undefined),32.4% (active)
18,Cc1cc(C)c(S(=O)(=O)N2CCCCC2CCNC(=O)C(=O)NC2CC2)c(C)c1 (centres undefined),25.4% (active)
19,O=C(CCCN1C(=O)/C(=C/c2cccc(Br)c2)SC1=S)Nc1ccccn1,31% (active)
